Screening results from PubChem.
PfM18AAP inh: PfM18AAP inhibitors, malaria aminopeptidase, primary screen, biochemical, QFRET, recombinant enzyme; AID 1822, 2009; 1.2% of 290,000 active; inhibition, % at 7.35 µM; H-Glu-NHMec fluorogenic cleavage;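 active = inhibition above the campaign mean inhibition over all tested compounds plus 3 SD, cut at about 28% in these data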;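 note: 0% = plate median of test compound wells and 100% = 2 mM ZnCl2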
ALR H2O2 inh: inhibitors of human ALR sulfhydryl oxidase, primary screen, biochemical, H2O2 detection, HRP-luminol luminescence, single point. purified ALR, DTT oxidation. FAD-linked sulfhydryl oxidase ALR (Homo sapiens), P55789. 3.8% of 290,000 active. inhibition, % (test concentration not listed);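 active = mean replicate inhibition above about 79%, with every replicate also reaching it, limit read from the data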
Target sequence (P55789 whole entry, looked up): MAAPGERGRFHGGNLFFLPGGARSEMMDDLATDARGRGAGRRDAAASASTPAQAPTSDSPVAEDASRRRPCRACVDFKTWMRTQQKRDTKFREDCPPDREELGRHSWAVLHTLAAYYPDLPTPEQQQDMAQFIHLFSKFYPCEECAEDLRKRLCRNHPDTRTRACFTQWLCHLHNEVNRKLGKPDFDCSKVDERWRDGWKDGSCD
HIF act: HIF pathway transcriptional activators, primary screen, cell-based, U2OS HRE-luciferase, luminescence; U2OS HRE-luciferase reporter; normalized: DMSO 0%, desferrioxamine 100%; activation, % at 7.5 µM (by protocol); 0.32% of 300,000 active; AID 1910, 2009;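 active = mean activation of at least 10% of the iron chelator positive control signal, with at least half of replicates also reaching 10%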
Mot1-301 SUMO: yeast Mot1-301 growth rescue at high temperature, primary screen, SUMOylation pathway inhibitor project, S. cerevisiae, ATP luminescence, 38.5C. 1% of 320,000 active. S. cerevisiae Mot1-301 growth rescue; percent above DMSO median, 100 means doubled. growth rescue, % at 18.8 µM. AID 2716, 2010;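 active = every valid replicate shows activation above 250% relative to neutral control wells; inactive = the rest, any valid replicate at or below 250%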;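 note: OY570 slx delta 5 strain wells were the positive control but not used for scaling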
Yeast Mot1 SUMO: growth restoration of Mot1-301 yeast on galactose, dose response, SUMO pathway inhibitor project, whole organism, S. cerevisiae, ATP luminescence, cherry-picked samples; shares compounds with Mot1-301 SUMO; S. cerevisiae Mot1-301 galactose growth, 24 h; -100 = growth of slx-deleted rescue strain; growth activity, percent, % at 42 µM; 2,300 tested, under 10 active;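 active = Signal drops as the depositor expects, and the fitted half-maximal dose is no more than ten times the top valid tested dose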;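 note: more negative values mean stronger growth rescue toward the control strain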
* marks the source's active call; other numbers are inactive results; nt = no result shown. Rows were chosen to be rich in hits. Some 5.3% of all compounds tested hit in one or more screens of this group.

SMILES	PfM18AAP inh	ALR H2O2 inh	HIF act	Mot1-301 SUMO	Yeast Mot1 SUMO
COc1cccc(-c2nc(CS(=O)CC(=O)N3CCC4(CC3)OCCO4)c(C)o2)c1 (stereo not given)	1.2	nt	-0.2	-15.7	nt
C=C1C(O)[C@@H]2O[C@]3(CC[C@H](/C=C/C(C)[C@@H]4CC(C)=CC5(O[C@H](C[C@@](C)(O)C(=O)O)CCC5O)O4)O3)CC[C@H]2O[C@@H]1C(O)CC(C)[C@H]1OC2(CCCCO2)CCC1C (stereo not given in full)	nt	0.0	nt	887.7*	-1.9
COC(=O)c1c(C)n(Cc2ccc3c(c2)OCO3)c2ccc(O)cc12	7.0	3.5	0.3	696.4*	-0.5
CCN(CC)CCCOC(=O)C(OC(C)C)(c1ccccc1)c1ccccc1	-3.6	nt	0.3	19.0	nt
COc1ccc2c3c([nH]c2c1)C(C)NCC3 (stereo not given)	5.2	-2.5	0.1	-2.2	nt
C[N+](C)(C)CC(=O)Nc1ccc(Cl)cc1C(=O)c1ccccc1	0.7	-14.1	-0.5	415.4*	-0.4
COC(=O)Cn1cc(/C=C2\C(=O)NC(=O)N(c3ccccc3)C2=O)c2ccccc21	18.3	3.5	0.5	0.4	nt
N#C/C=C/C#N	nt	-13.3	nt	92.7	nt
Cc1c(C)c2ccc(OCC(=O)N3CCC(C(=O)O)(c4ccccc4)CC3)c(C)c2oc1=O	7.5	-0.9	-0.1	-16.7	nt
CCCCn1c(O)c(C=NCCCn2ccnc2)c(=O)[nH]c1=O	4.9	-0.4	0.0	-1.8	nt
CCOC(=O)C1(c2ccccc2)CCN(CCC(=O)Nc2ccccc2OC)CC1	-1.6	0.6	0.1	378.0*	0.6
CCC1C(c2ccccc2)NC(c2ccccc2)CC1(O)c1ccc(F)cc1 (stereo not given)	-1.6	-22.4	-0.2	683.1*	0.3
Oc1cc2c(cc1CN1CCN(c3ccccc3)CC1)CCC2	3.0	nt	-0.3	-1.4	nt
COC(=O)C(O)(c1ccc(NC(=O)c2cccs2)cc1)C(F)(F)F (stereo not given)	1.5	-3.1	-0.3	9.3	nt
CN(C)C1(c2nnnn2-c2ccc(Cl)cc2)CCCCC1	-1.1	-20.0	-0.4	737.0*	0.4
CCOC(C(=O)OCCCN(CC)CC)(c1ccccc1)c1ccccc1	-9.3	2.7	0.2	509.7*	-0.6
CCCN1CCC[C@@H](c2cccc(O)c2)C1	nt	19.8	nt	-7.7	nt
CC(C)CC(NC(=O)CCCNC(=O)CCC(=O)OC1O[C@H]2OC3(C)CC[C@H]4[C@H](C)CCC(C1C)C24OO3)C(=O)O (stereo not given in full)	1.0	nt	1.2	26.7	nt
COc1ccc2c(c1)[C@@]13CCC=C[C@H]1[C@@H](C2)NCC3	nt	1.0	nt	455.3*	0.0
Cc1cc(/C=C2\C(=O)NC(=O)N(c3ccccc3F)C2=O)c(C)n1-c1cc(C(=O)O)cc(C(=O)O)c1	30.1*	8.6	-5.5	736.9*	0.2
